This is part of a sample that, as a whole, favours compounds with a hit. Of some 83,000 tested, about 20% had one in any assay.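 Percent growth is the endpoint: 0 to 100 indicates growth inhibition (40 means 60% inhibition), 0 means no net growth, and negative values indicate cell death.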 Unmarked numbers belong to inactive results. Calls of active or inactive are those of the source. How the source made its calls: active means growth percent below 10; inactive means the rest.

Test systems include NCI-H23 lung; NCI-H226 lung; NCI-H322M lung; NCI-H460 lung; NCI-H522 lung; A549/ATCC NSCLC; 786-0 renal; COLO 205 colon; HOP-92 NSCLC.
Common to all, as to assay: NCI-60 one-dose screen, 48 h (100 = growth as untreated, 0 = no growth, -100 = all killed)
Holding throughout (details): 10 µM

For the compound `CCN1C(=O)CC(SC2CC(=O)N(CC)C2=O)C1=O` (stereo not drawn), the growth in the experiment with NCI-H23 lung is 95.9%; with NCI-H226 lung, 104%; with NCI-H322M lung, 110%; with NCI-H460 lung, 109%; in the experiment with NCI-H522 lung it was 96.1%; with A549/ATCC NSCLC, 104%. Besides, the growth with 786-0 renal is 101%; in the experiment with COLO 205 colon it was 81.4%.

Consider `NC(N)=N/N=C(\N=Nc1ccccc1)c1ccc(Cl)cc1`, for which the growth in the experiment with NCI-H23 lung was 78.9%; in the experiment with NCI-H226 lung, 82.3%; with NCI-H322M lung, 64.8%; in the experiment with NCI-H460 lung it was 40%; in the experiment with NCI-H522 lung, 29.9%; with A549/ATCC NSCLC it was 52.7%. Moreover, the growth in the experiment on 786-0 renal was 46.7%; in the experiment with COLO 205 colon it was 48.1%.

Regarding `CSc1ccc(-c2cc(-c3ccc(NC(=O)CCCN4CCCC4)cc3)nc(-c3ccc(NC(=O)CCCN4CCCC4)cc3)c2)cc1`, the growth in the experiment with NCI-H23 lung was 92.8%; in the experiment with NCI-H226 lung, 81.9%; in the experiment on NCI-H322M lung, 94.8%; with NCI-H460 lung, 32.1%; in the experiment on NCI-H522 lung it was 62.5%; with A549/ATCC NSCLC it was 46.2%. The growth was 80.7% in the experiment on 786-0 renal and 82.6% with COLO 205 colon.

As for `COc1cc2nc(SCC(=O)Nc3cc(OC)c(OC)c(OC)c3)n(Cc3ccccc3)c(=O)c2cc1OC`, the growth in the experiment on NCI-H23 lung was 69.6%; in the experiment with NCI-H226 lung, 45.9%; in the experiment on NCI-H322M lung, 65.2%; in the experiment on NCI-H460 lung it was 68.7%; in the experiment on A549/ATCC NSCLC it was 28.1%; in the experiment on 786-0 renal, -6.9% (active). Moreover, the growth with COLO 205 colon was 96.2%.

For the compound `COc1ccc(C(=O)CC(CC(=O)c2ccc(OC)cc2)c2c(C)nn(-c3ccccc3)c2Cl)cc1`, the growth is 90.7% with NCI-H23 lung; 92.8% in the experiment with NCI-H226 lung; 96.5% in the experiment with NCI-H322M lung; 97.5% in the experiment with NCI-H460 lung; 95.1% in the experiment with A549/ATCC NSCLC; 86.3% with 786-0 renal. In addition, in the experiment on COLO 205 colon, the growth is 117%.

For `CN(C)c1ccc(/C=N/NC(=O)c2cccc3ccccc23)c(Cl)c1`, the growth in the experiment with NCI-H23 lung is 1.31% (active); with NCI-H226 lung, 61.2%; in the experiment on NCI-H322M lung it was 57.6%; in the experiment on NCI-H460 lung, 19.2%; with NCI-H522 lung, 22.6%; in the experiment on A549/ATCC NSCLC it was 26.8%. Besides, the growth with 786-0 renal was 56.1%; in the experiment with COLO 205 colon, 19.7%.

With `N=C1S/C(=C/c2ccc(-c3ccc4c(c3)C(=O)NC4=O)o2)C(=O)N1c1ccc(Br)cc1`, the growth in the experiment on NCI-H23 lung was 55.8%; in the experiment with NCI-H226 lung, 66.5%; with NCI-H322M lung it was 43%; in the experiment with NCI-H460 lung it was 34.6%; in the experiment with NCI-H522 lung it was 35.5%; in the experiment with A549/ATCC NSCLC, 34.5%. For the same compound, the growth in the experiment with 786-0 renal was 45.9%; with COLO 205 colon, 55.1%.

`Cc1cc(C)nc(NS(=O)(=O)c2ccc(Nc3nc4nc(NCc5ccccc5)nc(-c5ccc(O)cc5)c4c(=O)[nH]3)cc2)n1`: the growth was 31.6% in the experiment with NCI-H23 lung; 31.9% in the experiment on NCI-H226 lung; 10.2% in the experiment with NCI-H322M lung; 16.4% with NCI-H460 lung; -11.1% (active) in the experiment with HOP-92 NSCLC; 43.9% with A549/ATCC NSCLC. Also, in the experiment with COLO 205 colon, the growth was 35.3%.

For `O=c1oc2c(cc1-c1ccc(F)cc1)C(O)Oc1ccccc1-2` (stereo not drawn), the growth with NCI-H23 lung is 99.2%; in the experiment with NCI-H226 lung it was 105%; in the experiment on NCI-H322M lung it was 83.1%; in the experiment with NCI-H460 lung it was 80.8%; with HOP-92 NSCLC, 48.8%; in the experiment on A549/ATCC NSCLC, 88.9%. Besides, the growth in the experiment with COLO 205 colon was 101%.

Consider `CCCCC1(O)CCCCC1`, for which the growth was 108% with NCI-H23 lung; 97.3% in the experiment on NCI-H226 lung; 105% in the experiment with NCI-H322M lung; 108% in the experiment with NCI-H460 lung; 103% with A549/ATCC NSCLC; 92.6% with 786-0 renal. The growth in the experiment with COLO 205 colon was 99.1%.

With `NC(N)=N/N=C(\c1ccccc1)C(O)c1ccccc1` (stereo not drawn), the growth with NCI-H23 lung was 101%; with NCI-H226 lung it was 96.1%; in the experiment on NCI-H322M lung it was 101%; with HOP-92 NSCLC, 95%; in the experiment on NCI-H522 lung it was 82.5%; with A549/ATCC NSCLC it was 102%. The results for the growth with 786-0 renal and in the experiment with COLO 205 colon were 98.3% and 101%, respectively.

On to `CC(=O)Nc1cc2c(cc1Cl)Cc1cc(Cl)ccc1-2`, for which the growth in the experiment on NCI-H23 lung was 77.1%; in the experiment on NCI-H226 lung, 83%; with NCI-H322M lung, 96%; in the experiment on NCI-H460 lung, 95.9%; with NCI-H522 lung, 79.6%; in the experiment with 786-0 renal, 112%. Moreover, the growth with COLO 205 colon is 105%.

Take `CCCCC/C=C/C/C=C/CCCCCCCC1=NC(C)(C)CN1C(C)C`: the growth with NCI-H23 lung was 20.7%; with NCI-H226 lung, 86.5%; in the experiment with NCI-H322M lung, 108%; in the experiment with NCI-H460 lung it was -32.3% (active); in the experiment on 786-0 renal, 62.4%; in the experiment with COLO 205 colon, -87.2% (active).

Consider `CC(C)(C)c1ccc(S(=O)(=O)N[C@H]2CC[C@H]3[C@@H]4CCc5cc(OS(=O)(=O)O)ccc5[C@H]4CC[C@]23C)cc1`, for which the growth was 56.8% with NCI-H23 lung; 52.4% in the experiment on NCI-H226 lung; 61% in the experiment with NCI-H322M lung; 26.2% in the experiment on NCI-H460 lung; 31.6% in the experiment on A549/ATCC NSCLC; 50% in the experiment with 786-0 renal. Moreover, in the experiment on COLO 205 colon, the growth was 13.8%.

Regarding `O=C(CCl)Oc1ccc(OC(=O)CCl)cc1`, the growth in the experiment on NCI-H23 lung is 78.3%; with NCI-H226 lung, 96.5%; in the experiment on NCI-H322M lung, 101%; in the experiment with NCI-H460 lung, 95%; in the experiment on NCI-H522 lung, -14.1% (active); in the experiment with A549/ATCC NSCLC, 96%. For the same compound, the growth in the experiment with 786-0 renal is 82%.

`Cc1ccc(-c2c3c(N)nc(-c4cccnc4)nc3nc3c2c(C)nn3-c2ccccc2)cc1`: the growth was 97.9% with NCI-H23 lung; 52.2% in the experiment on NCI-H226 lung; 76.8% in the experiment on NCI-H322M lung; 85% in the experiment on NCI-H460 lung; 46.5% with HOP-92 NSCLC; 68.4% in the experiment on A549/ATCC NSCLC. In addition, the growth was 80.9% in the experiment on 786-0 renal and 83.6% in the experiment with COLO 205 colon.

Source of the values: PubChem BioAssay (NCI).
